# Experimental data: PubChem BioAssay AID463173 (ICCB-Longwood Screening Facility, Harvard Medical School, 2010)
# Screen size: about 52,000 compounds; about 4,300 (8.3%) were called active. Rule as the data show it: active = survival mostly below about 52% (no sharp cut-off); inactive = mostly above about 56%. Only a selection was taken, and actives are over-represented in it overall.
# Test system: DeltatarO mutant
# Experiment: growth inhibition of S. aureus wild type versus tarO mutant, primary screen, teichoic acid synthesis inhibitors, RN4220, OD600 (AID 463173)
# Settings: OD600, 18 h, active compounds read low, screened at 18.75 µg/mL (by protocol)
row,SMILES,survival
1,CCOC(=O)c1c(C)[nH]c(C)c1S(=O)(=O)N1CCC(C(=O)Nc2ccc(C)c(N(C)C)c2)CC1,84% (inactive)
2,Cc1ccccc1C(=O)Oc1c(Sc2ccccc2)c(C)nn1C(C)(C)C,21% (active)
3,CC(=O)N1CCCc2cc(S(=O)(=O)NCc3cccc(C)c3)ccc21,78% (inactive)
4,Cc1ccc(CCNC(=O)NCc2noc3ccccc23)cc1,102% (inactive)
5,O=S(=O)(NCc1ccccc1)c1ccc(-c2cnc(C3CC3)o2)cc1,71% (inactive)
6,Cc1ccc(OCCCCn2c(CCNC(=O)C(C)(C)C)nc3ccccc32)cc1,42% (active)
7,COc1ccc(NC(=O)CSc2nnc(-c3nonc3NC(C)=O)n2-c2ccccc2)cc1,60% (active)
8,COc1ccc(Cl)cc1NC(=O)c1c(NCc2sccc2C)sc2c1CCCC2,71% (inactive)
9,COc1ccc(N(C)C(=O)c2cn(C3CCCCC3)c(=O)c3c2c2ccccc2n3C)cc1,67% (inactive)
10,COc1ccc(C)c2sc(N(Cc3cccnc3)C(=O)COc3ccccc3)nc12,85% (inactive)
11,O=C(Nc1ccccn1)NC12CC3CC(CC(C3)C1)C2,106% (inactive)
12,Cc1cccc(Cn2c(SCc3ccc(C(=O)NCCc4ccccc4)cc3)nc3cccnc32)c1,115% (inactive)
13,COc1ccc(-c2cc3ccc(O)c(CN4CCC(C)CC4)c3oc2=O)cc1,71% (inactive)
14,Cc1ccc(/C=C2\SC(=O)NC2=S)o1,33% (active)
15,COc1ccc(C2c3[nH]c4ccccc4c3CCN2C(=O)CCC2CCCC2)cc1 (stereo not given),95% (inactive)
16,CCS(=O)(=O)c1ncc(Cl)c(C(=O)N2CCN(c3cccc(Cl)c3)CC2)n1,8% (active)
17,COC(=O)c1cc2sccc2n1Cc1ccccc1,35% (active)
18,Cn1c(N2CCN(S(=O)(=O)c3ccc(Cl)cc3)CC2)nc2ccccc21,83% (inactive)
19,Cc1nc2nc(NCc3cccc(Br)c3)[nH]n2c(=O)c1Cc1ccccc1,54% (inactive)
20,COc1ccc(S(=O)(=O)Nc2ccc(-c3cn4c(C)csc4n3)cc2)cc1,94% (inactive)
21,COc1ccc(-c2cc(C(F)(F)F)nc(SCC(=O)N(C)Cc3ccccc3)n2)cc1OC,33% (active)
22,O=C(NCc1ccco1)c1ccc2c(c1)N(Cc1ccccc1)C(=O)c1ccccc1S2(=O)=O,68% (inactive)
23,CC(C)(C)C1CCc2nc(NC(=O)Cc3ccccc3)sc2C1 (stereo not given),19% (active)

row,SMILES,survival
1,CCc1nn2c(=O)cc(COC(=O)Cc3ccccc3)nc2s1,72% (inactive)
2,COC(=O)c1ccc(C2c3c(-c4ccccc4O)n[nH]c3C(=O)N2Cc2ccncc2)cc1 (stereo not given),90% (inactive)
3,O=C(Nc1c(Cl)cccc1Cl)c1cccc2c1C(=O)N(C1CCCCC1)C2,78% (inactive)
4,Cc1c(C=Nc2ccc(Cl)cc2)c(O)n(C)c(=O)c1C#N,74% (inactive)
5,Cc1ccc(-c2nc3ncccc3o2)cc1NC(=O)c1ccccc1Br,53% (inactive)
6,O=C(CO)N/N=C\c1c(F)cccc1Cl,51% (inactive)
7,Cc1ccc(NC(=O)CCCn2c(=O)c3cccn3c3ccccc32)c(C)c1,49% (inactive)
8,O=C(Nc1ccc(F)cc1Cl)c1cnc(N2CCOCC2)c2ccccc12,104% (inactive)
9,COc1ccccc1OCc1nc(-c2cccc(C)c2)no1,-3% (active)
10,COC(=O)c1ccc(NC(=O)C(=O)NCCc2sc3nc(-c4ccc(OC)cc4)nn3c2C)cc1,83% (inactive)
11,COc1cc(C(c2nnnn2C2CCCCC2)N2CCc3ccccc3C2)ccc1O (stereo not given),62% (inactive)
12,Cc1ccc(NC(=O)Cn2c(CCC(=O)O)ccc2-c2cccs2)cc1,56% (inactive)
13,COc1cccc(-c2nc3c(C#N)c[nH]n3c2NC2CCCCC2)c1,72% (inactive)
14,COc1ccc(CNC(=O)c2cc(-c3ccc(Cl)cc3)n[nH]2)cc1,78% (inactive)
15,Cc1ccc2c(CC(=O)N(Cc3ccc(N(C)C)cc3)Cc3ccco3)coc2c1C,45% (active)
16,COC(=O)c1c(NC(=O)/C=C/c2ccc(OC)cc2)sc2c1CCC2,102% (inactive)
17,CN1C(=O)SC(N(CC(N)=O)c2ccccc2)C1=O (stereo not given),61% (inactive)
18,CCOc1ccc(NS(=O)(=O)c2ccc3[nH]cc(C(=O)NCc4ccccc4)c(=O)c3c2)cc1,79% (inactive)
19,COc1cc(NC(=O)CC2C(=O)N(c3ccc(Cl)cc3)C(=O)N2Cc2cccs2)cc(OC)c1 (stereo not given),85% (inactive)
20,CCc1ccc(S(=O)(=O)c2nnn3c2nc(Nc2cc(OC)cc(OC)c2)c2cc(Cl)ccc23)cc1,102% (inactive)
21,COc1cccc(NC(=O)c2c(C)nn(-c3cccc(C)c3)c2-n2cccc2)c1,8% (active)
22,COC(=O)c1cc2sccc2n1Cc1nc(-c2cccc(Cl)c2)oc1C,83% (inactive)
23,CCC(=O)N1CCc2cc(Br)cc(S(=O)(=O)CCC(=O)NCc3ccc(Cl)cc3)c21,78% (inactive)

row,SMILES,survival
1,Cc1ccc(CN(C(=O)COc2ccccc2Cl)c2ccccn2)o1,59% (inactive)
2,CCOC(=O)COc1ccc(CC)cc1C(=O)c1ccn2nc(-c3ccc(Cl)cc3)cc2n1,74% (inactive)
3,CC(C)CCNC(=O)c1nn(C)c2c1CSc1ccccc1-2,70% (inactive)
4,Cc1cc(-c2ccc(C)c(S(=O)(=O)NCCc3ccccc3)c2)on1,80% (inactive)
5,CCOc1ccc(N(CC)S(=O)(=O)N2CCCC(C(=O)Nc3ccc(NC(C)=O)cc3)C2)cc1 (stereo not given),84% (inactive)
6,Cc1cc(Nc2ccccc2F)n2nc(Cc3ccc(Cl)cc3)nc2n1,44% (active)
7,CCOc1ccc(C2Nc3ccccc3-c3nnc(SCc4ccccc4)nc3O2)cc1OC (stereo not given),50% (inactive)
8,CCOC(=O)c1ccc(NC(=O)c2csnn2)cc1,104% (inactive)
9,Cc1cccc(C(=O)OCc2cc(=O)n3nc(-c4cccs4)sc3n2)c1,101% (inactive)
10,COc1cc2nc(NCCc3ccccc3)n3nc(-c4cccnc4)nc3c2cc1OC,118% (inactive)
11,COc1cc(C(=O)Nc2ccc(NC(=O)c3ccc(Br)cc3)cc2)cc(OC)c1OC,75% (inactive)
12,CC(=O)NCCNC(=O)c1ccc2c(=O)n(CCc3ccccc3)c(=O)[nH]c2c1,83% (inactive)
13,COCCn1ccc2c(OCC(=O)Nc3ccccc3F)cccc2c1=O,25% (active)
14,CCOC(=O)c1c(NC(=O)c2cc(C(C)C)on2)sc(C)c1C,49% (inactive)
15,CCn1c2ccccc2c2cc(CN3CCN(Cc4ccc(OC)c(OC)c4)CC3)ccc21,17% (active)
16,Cc1cc(Cl)ccc1NC(=O)CN1C(=O)C(=O)c2ccccc21,71% (inactive)
17,COCCNC(=O)N1c2ccccc2Sc2ccccc21,83% (inactive)
18,COc1cc(C2c3c(-c4cc(C)ccc4O)n[nH]c3C(=O)N2Cc2cccnc2)cc(OC)c1OC (stereo not given),83% (inactive)
19,CCc1nc2nc(C)cc(Nc3cccc(C)c3C)n2n1,82% (inactive)
20,Cc1cc(C)c2oc(-c3cccc(NC(=O)c4cccc(F)c4)c3C)nc2c1,72% (inactive)
21,COc1ccc(-c2nc(S(=O)(=O)c3ccc(Cl)cc3)c(N3CCCCCC3)o2)cc1,76% (inactive)
22,Nc1cc(=O)nc(SCC(=O)Nc2ccc(F)cc2)n1-c1cccc(Cl)c1,145% (inactive)
23,COc1ccc(NC(=O)Cn2c(=O)n(Cc3ccccc3)c(=O)c3oc4ccccc4c32)cc1Cl,85% (inactive)

row,SMILES,survival
1,Cc1nc(CC(=O)Nc2ccc(N(C)C)cc2)cs1,45% (active)
2,CC1=C(c2cccc(Cl)c2)S(=O)(=O)NC1=NCc1ccccc1C,99% (inactive)
3,Cc1ccc(Cl)cc1NS(=O)(=O)c1ccc2oc(=O)c3ncn(C)c3c2c1,124% (inactive)
4,Cc1oc(C)c2c(=O)cc(-c3ccc4c(c3)OCO4)cc(OC(=O)c3ccccc3Br)c12,106% (inactive)
5,Cc1ccc(NC(=O)c2c(NC(=O)c3ccc(F)cc3)sc3c2CCCC3)cc1C,67% (inactive)
6,CCC(Sc1nc2nccnc2c(=O)n1Cc1ccccc1Cl)C(=O)NC1CCCCC1 (stereo not given),99% (inactive)
7,COC(=O)c1ccccc1NC(=O)Cn1cc(S(=O)(=O)Cc2ccccc2F)c2ccccc21,94% (inactive)
8,CCCCCSc1nc2sc3c(c2c(=O)n1-c1ccccc1)CCN(C(C)=O)C3,77% (inactive)
9,O=C(Nc1ccccc1C(F)(F)F)n1ncc2cc(Cl)ccc21,104% (inactive)
10,Nc1nnc(CSCc2ccccc2)s1,109% (inactive)
11,O=C(Cn1nc(-c2ccccc2)c2cnc3ccc(F)cc3c21)NC1CCCC1,102% (inactive)
12,Cc1cccc2c1-c1sc(C(=O)N3CCN(c4cccc(Cl)c4)CC3)cc1CO2,66% (inactive)
13,Cc1ccc(CN(Cc2ccco2)C(=O)c2ccccc2Cl)o1,74% (inactive)
14,COc1cc(C(=O)n2nc(-c3ccco3)nc2NCc2ccc(Cl)cc2)cc(OC)c1OC,82% (inactive)
15,Cc1ccn2c(Nc3ccc4c(c3)OCO4)c(-c3ccc(N(C)C)cc3)nc2c1,101% (inactive)
16,Clc1ccc(CSc2nc3ncccc3[nH]2)cc1,71% (inactive)
17,Cc1cc2oc(C(=O)Nc3c(C(=O)Nc4ccccc4)oc4ccccc34)cc(=O)c2cc1C,106% (inactive)
18,CCc1ccc(C(=O)c2cnc3ccc(F)cc3c2S(=O)(=O)c2ccccc2)cc1,123% (inactive)
19,Cc1ccc(C)c(NC(=O)CN2CCN(C3CCCCC3)C(=O)C2=O)c1,94% (inactive)
20,Cc1ccc(Sc2c(C(=O)NCc3cccc(F)c3)[nH]c3ccccc23)cc1,72% (inactive)
21,COc1ccc(CNC(=O)C2CCN(c3nnc(-n4c(C)ccc4C)s3)CC2)c(OC)c1,87% (inactive)
